GLS inhibitor = qHTS for Inhibitors of Glutaminase (GLS); Glutaminase kidney isoform, mitochondrial (Homo sapiens), O94925; GLS enzymatic activity, qHTS titration; Potency, µM (titrated, usually from 45.5 µM), inactives show top-dose activity change, negative = inhibition, actives largely listed as inhibitors; actives 0.21% (n = 410,000); AID 624170, 2012; further: potency means the concentration at half of the fitted maximal effect; on the % scale 0 is the no-effect control and ±100 the full control effect
Target sequence (O94925 whole entry, looked up, canonical isoform): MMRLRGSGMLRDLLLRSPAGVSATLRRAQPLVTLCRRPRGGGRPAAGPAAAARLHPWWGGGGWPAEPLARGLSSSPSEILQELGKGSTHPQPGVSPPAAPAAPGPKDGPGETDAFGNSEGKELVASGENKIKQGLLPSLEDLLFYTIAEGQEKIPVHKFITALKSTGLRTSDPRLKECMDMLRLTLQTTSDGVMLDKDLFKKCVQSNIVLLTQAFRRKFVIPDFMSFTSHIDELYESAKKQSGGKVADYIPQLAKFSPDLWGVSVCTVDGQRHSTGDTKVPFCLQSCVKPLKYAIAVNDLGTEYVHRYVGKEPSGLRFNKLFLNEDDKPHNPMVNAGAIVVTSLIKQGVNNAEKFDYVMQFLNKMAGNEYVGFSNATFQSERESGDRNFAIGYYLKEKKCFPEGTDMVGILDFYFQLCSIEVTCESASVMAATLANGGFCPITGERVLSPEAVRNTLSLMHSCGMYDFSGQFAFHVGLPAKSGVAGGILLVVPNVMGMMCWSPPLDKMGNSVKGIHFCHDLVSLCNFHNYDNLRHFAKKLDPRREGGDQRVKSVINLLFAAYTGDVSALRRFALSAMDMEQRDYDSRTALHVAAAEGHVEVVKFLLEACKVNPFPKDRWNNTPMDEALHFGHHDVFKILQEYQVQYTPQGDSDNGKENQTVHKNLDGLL
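Glutamate formation by hKGA was monitored fluorometrically using coupled glutamate oxidase, HRP and Amplex Red. Substrate was added as 1 mM L-glutamine solution; incubation was 30 min at RT after an initial read.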
GLP1R cytotox = qHTS of GLP-1 Receptor Inverse Agonists: Cytotox Screen | actives 0.13% (n = 410,000) | Potency, µM (doses to about 38.3 µM), without a hit: at the top dose activity change, negative = inhibition, actives largely listed as inhibitors | HEK293 cAMP-luciferase reporter cells, luminescence, 24 h;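 further: loss of luciferase light is scored as toxicity; potency means the concentration at half of the fitted maximal effect; on the % scale 0 is the no-effect control and ±100 the full control effect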
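Here, cytotoxicity is scored as loss of luminescence. The MLSMR collection was tested on cells seeded in medium containing 10% Nu serum, with a 24 hr compound exposure preceded by 12 hours of culture.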
GLP-1R agonist = qHTS of GLP-1 Receptor Agonists. Glucagon-like peptide 1 receptor (Homo sapiens), P43220. HEK293 GLP-1R CRE-luciferase, luminescence, 4-6 h; cells express a hypersensitive GLP-1R form. Potency, µM (top dose mostly 45.6 µM), without a hit: at the highest dose activation, actives largely listed as activators. actives 0.007% (n = 380,000). AID 624172, 2012; further: potency means the concentration at half of the fitted maximal effect; % of control where 0% means no effect
KCNH2 3.1 block = qHTS for Inhibitors of KCHN2 3.1: Mutant qHTS | activity change, % (tested at about 1.8 µM) | actives 0.95% (n = 340,000) | U2OS KCNH2 3.1, thallium flux FluxOr; hits give low values | Potassium voltage-gated channel subfamily H member 2, brain isoform KCNH2 3.1 (human);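 active means maximum activity change below -70%; inconclusive means maximum activity change from -70% to -50%; inactive means maximum activity change above -50%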;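 further: thallium influx rate constant from kinetic fluorescence after stimulation buffer; on the % scale 0 is the no-effect control and ±100 the full control effect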
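Kinetic fluorescence (2 min after stimulation buffer) measures Tl+ influx through KCNH2 3.1 expressed by viral transduction in U2OS cells; the rate constant is normalized against DMSO controls serving as positive and negative references.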
KCNH2 WT inh = qHTS for Inhibitors of KCHN2 3.1: Wildtype qHTS | Voltage-gated inwardly rectifying potassium channel KCNH2 (Homo sapiens), Q12809 | actives 0.37% (n = 340,000) | AID 720551, 2013 | U2OS, BacMam KCNH2, thallium flux FluxOr; hits give low values | activity change, % at 1.84 µM;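 active means maximum activity change below -70%; inconclusive means maximum activity change between -70% and -50%; inactive means maximum activity change above -50%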; further: on the % scale 0 is the no-effect control and ±100 the full control effect
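U2OS cells transduced with wild-type KCNH2 virus are loaded with FluxOr dye for 45 min, and thallium flux is measured in kinetic reads before and after stimulation buffer. Rate constants are normalized to DMSO controls.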
GLP-1R inv ag = qHTS of GLP-1 Receptor Inverse Agonists (Inhibition Mode); Glucagon-like peptide 1 receptor (Homo sapiens), P43220; HEK293 GLP-1R CRE-luciferase, luminescence, 24 h; GLP-1R form is constitutively active; Potency, µM (titrated, usually from 38.3 µM), for the others: at the top dose activity change, negative = inhibition, actives largely listed as inhibitors; actives 1.6% (n = 410,000); further: potency means the concentration at half of the fitted maximal effect; on the % scale 0 is the no-effect control and ±100 the full control effect; nearly all actives have a fitted effect of over 55% in size
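Inverse agonists were sought by their lowering of basal cAMP reporter luciferase output in HEK293 cells stably carrying constitutively active human GLP-1R, after 24 h compound treatment.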
Starred values were filed as active, the others as inactive; ? = inconclusive; . = no result given; [ ] = dose if it differs, or a comment. Compounds with a hit are over-represented: about 2.8% of the library has one in this group of screens. Unless noted, the call rests on the fitted dose curve; in most records, active means well fitted curve in the direction sought with a large enough effect; inconclusive means small, poorly fitted or top-dose-only effect, or another doubt; inactive means no such curve, though single readings can be large; an effect the other way counts as inactive or inconclusive.

SMILES	GLS inhibitor	GLP1R cytotox	GLP-1R agonist	KCNH2 3.1 block	KCNH2 WT inh	GLP-1R inv ag
Cc1ccc(OCC(=O)N2CCCC(N3CCN(c4ccc(F)cc4)CC3)C2)cc1 (centres undefined)	15%	-12%	3%	-86*	-43	?
Cc1c(CCCN)c2ccccc2n1Cc1ccccc1	16%	?	6%	-18	-8	?
CCSC1=NN1c1cc(C)nc(N)n1	2%	-7%	-1%	-95*	0	41%
CN1C(=O)C(Cl)(Cl)C(=O)c2ccccc21	-21%	?	-2%	-9	-3	-16%
c1ccc(CCN2CCC(N3CCN(c4ccccc4)CC3)CC2)cc1	29%	4%	14%	-21	73	1%
N=C(N)c1c(O)n(C2CCCCC2)c(=O)n(C2CCCCC2)c1=O	0%	11µM*	-38%	-15	-1	4.5µM*
COC(=O)C1=C(c2ccccc2OCc2ccccc2)C[C@@H]2CC[C@H]1N2C(=O)NCc1ccccc1	6%	2%	-3%	.	.	?
COC(=O)C1=C(c2ccc(Cl)c(C(F)(F)F)c2)C[C@@H]2CC[C@H]1N2C(=O)NCc1cc(C)oc1C(F)(F)F	3%	-1%	5%	-89*	-11	?
COc1ccc([N+](=O)[O-])c(S(=O)(=O)c2ccc(Cl)cc2)n1	-14%	10µM*	-9%	14	1	?
N#CC1=C(N)C2=CCCC[C@H]2[C@H](c2ccccc2)C1(C#N)C#N	-2%	85%	-38%	-7	-8	4.5µM*
Cc1cc(N/N=C/c2ccc(O)c(C)c2O)nc(-c2ccccc2O)n1	-1%	10µM*	-39%	9	9	?
COC(=O)C1=C(c2ccc(-c3ccccc3)c(F)c2)C[C@@H]2CC[C@H]1N2C(=O)NCc1cc(C)oc1C(F)(F)F	-15%	4%	-7%	.	.	3.5µM*
COC(CN(C(=O)CCl)C(C(=O)NC1CCCCC1)c1ccccc1C)OC (centres undefined)	-7%	?	-10%	11	10	10µM*
O=[N+]([O-])C(Br)(CO)CO	50%	.	-4%	.	.	.
COc1ccccc1N1CCN(C(=O)c2sc3nc(C)nc(N4CCN(c5ccccn5)CC4)c3c2C)CC1	5%	?	0%	-22	-9	5µM*
Cc1ccccc1NC(=O)C(=Cc1ccc(C(=O)O)cc1)C(=O)Nc1ccccc1C	-11%	?	-2%	9	1	6.3µM*
CC(C)c1ccc(Oc2cccc3c2S(=O)(=O)N(C2CCCC2)CC(COCc2ccccc2)O3)cc1 (centres undefined)	-4%	-1%	6%	-4	-2	5.6µM*
CCON=C(CC)C1=C(O)CC(c2c(C)cc(C)cc2C)CC1=O (centres undefined)	1%[99.4 µM]	.	12%[96 µM]	.	.	.
Cc1ccc(C(O)(c2ccc(C)c(C)c2)C2CN3CCC2CC3)cc1C (centres undefined)	0%	?	3%	?	4	?
O=C(CCl)c1ccc(Oc2ccc(C(=O)CCl)cc2)cc1	33%	.	0%	.	.	.
CC/C(=C\C=C\[C@@H]1C=C[C@@H]2CCC[C@H]2[C@@H]1C(=O)c1ccc[nH]1)[C@@H]1O[C@@H]([C@@H](C)C(=O)O)CC[C@@H]1C	?	?	-17%	-1	-3	2.5µM*
Oc1ccc([C@H]2CNCc3c2ccc(O)c3O)cc1O	23%	.	-5%	.	.	.
[S]=[Sb][S][Sb]=[S]	-2%	.	-3%	.	.	.
COc1ccc(-c2noc(=O)n2Cc2cc(C)ccc2C)cc1	-1%	-26%	9%	-24	-7	11µM*
O=C(N[C@@H]1N=C(c2ccccc2F)c2cccc3c2N(CC3)C1=O)c1cc2ccccc2[nH]1	-2%	.	-8%	.	.	.
SMILES	GLS inhibitor	GLP1R cytotox	GLP-1R agonist	KCNH2 3.1 block	KCNH2 WT inh	GLP-1R inv ag
Cc1ccc(/C=C/C(=O)c2ccccc(=O)c2O)c(C)c1	0%	?	7%	5	5	?
CCN1CCN(P2(=O)C=C(c3ccccc3)OC(c3ccccc3)=C2)CC1	9%	?	10%	-90*	-123*	-13%
CCCc1cnc(Nc2nc(C(N)Cc3ccc(OC)cc3)cs2)nc1 (centres undefined)	2%	?	1%	.	.	?
O=c1c2ccccc2nc(/C=C\c2cccc(Br)c2)n1-c1ccc(O)cc1	0%	-6%	.	.	.	3%
CCCCCCCCN1C(=O)[C@H](CC(=O)NCCc2ccccc2OC)C[C@@]2(C(=O)OC)CCCCC=C12	-1%	-14%	-1%	.	.	?
CCC1(CCC(C)C)C(=O)NC(=O)NC1=O	10%[99.4 µM]	.	-6%[96 µM]	.	.	.
O=C(Nc1ccc(Cl)c(Cl)c1)Nc1ccc(Br)cc1F	4%	?	-21%	21	-2	?
C[N+]1(C)C2CC[C@H]1CC(OC(=O)[C@@H](CO)c1ccccc1)C2 (some centres undefined)	-16%	.	18%	.	.	.
C=C/C=C/CC1=C(C)[C@@H](OC(=O)[C@@H]2[C@@H](/C=C(\C)C(=O)OC)C2(C)C)CC1=O (tested in a mixture with another compound)	-3%	.	-3%	.	.	.
O=c1[nH]c(=S)[nH]c(O)c1N=Nc1ccc2c(c1)OCO2	17%	10µM*	-3%	-2	-4	6%
CSc1ccc(CN2CCN(c3ccccc3C)CC2)cc1	47%	7%	-1%	-114*	-129*	?
O=C(CCCN1CCC(n2c(=O)[nH]c3ccccc32)CC1)c1ccc(F)cc1	-1%	-2%	10%	-71*	-11	?
COCCn1c(=NC(=O)c2ccc3c(c2)OCCO3)sc2cc(S(N)(=O)=O)ccc21	-14%	?	6%	11	.	?
c1cc2c(cc1[C@H]1OCC3C1CO[C@@H]3c1ccc3c(c1)OCO3)OCO2 (some centres undefined)	0%	-8%	-1%	-70*	18	?
COc1cccc2c1C(=O)c1c(O)c3c(c(O)c1C2=O)CC(O)(C(C)=NO)CC3OC1CC(N)C(O)C(C)O1 (centres undefined)	7%	11µM*	-5%	4	-1	10µM*

Bioassay records from PubChem.
